Marburg entry inh – Marburg virus entry inhibition. Marburg virus pseudotyped entry inhibition, cell reporter. Potency, µM (titrated, usually from 37.8 µM), for inactives: at the highest dose activity change, negative = inhibition, usual class: inhibitors. 300,000 compounds, 1.8% hits; calls by dose curve; tested in HEK293 cells; also: potency is read from the fitted curve at half-maximal effect
Vaccinia mCherry – inhibitors of vaccinia virus infection (mCherry reporter signal) | 310,000 compounds, 0.63% hits | Potency, µM (series often up to 36.5 µM), for the others: top-dose activity change, negative = inhibition, hits mostly inhibitors | Vaccinia virus mCherry reporter infection, fluorescence | AID 720579; calls by dose curve; tested in A549 cells; also: potency is read from the fitted curve at half-maximal effect; nearly all actives have a fitted effect of over 35% in size
Lassa entry inh – inhibitors of Lassa virus binding or cell entry | Lassa virus pseudotype entry inhibition, cell reporter | Potency, µM (doses to about 37.9 µM), inactives show at the highest dose activity change, negative = inhibition, hits mostly inhibitors | 300,000 compounds, 1.2% hits | AID 540256; calls by dose curve; tested in HEK293 cells; also: potency is read from the fitted curve at half-maximal effect; nearly all actives have a fitted effect of over 50% in size
HCMV inh – inhibitors of human cytomegalovirus | HFF cells, HCMV-luciferase reporter, 72 h; hits give low values | activity change, negative = inhibition, % at 57.5 µM | 410,000 compounds, 4.5% hits | AID 1259415; in the data active = activity change below about -60%; inconclusive = no clear call, values can overlap the other calls; inactive = above about -39%
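Cell-based, HFFs, 1000 cells/well, 16 h 37C; cpds in DMSO + HCMV-luc, MOI 1 PFU/cell; 72 h 37C; OneGlo luminescence after 5 min RT; norm. to buffer vs Salinomycin 10uM.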
VACV Venus inh – inhibitors of vaccinia virus (Venus reporter) | Vaccinia virus Venus reporter expression, fluorescence | 330,000 compounds, 0.46% hits | AID 720580 | Potency, µM (highest dose often 36.5 µM), without a hit: at the top dose activity change, negative = inhibition, actives largely listed as inhibitors; calls by dose curve; tested in A549 cells; also: potency is read from the fitted curve at half-maximal effect; nearly all actives have a fitted effect of over 30% in size
HCV inhibitor – blocks hepatitis C virus. Huh7.5.1 HCVcc-Cre infection, luciferase reporter, 44 h. Potency, µM (highest dose often 41.8 µM), for the others: at the top dose activity change, negative = inhibition, usual class: inhibitors. 340,000 compounds, 3.4% hits; active = well fitted inhibition curve with a large enough effect; inconclusive = small, poorly fitted or top-dose-only effect, or another doubt; inactive = no such curve, though single readings can be large or run the other way; also: potency is read from the fitted curve at half-maximal effect
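Compounds are dispensed onto cells plated 4 h earlier at 1,000 per well, with HCVcc-Cre virus (about 0.5 moi) added next. Following 44 h of culture, luminescent signal is measured for 15 sec after 15 min with substrate at room temperature.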
* = called active by the depositor; i = inactive; ? = inconclusive; . = not tested or not shown; ! = not confirmed by another sample; [ ] = dose if it differs, or a comment. Only some compounds are listed: those with a hit (about 7.8% of all), similar ones and a draw of the others. % is scaled to controls: 0 for no effect and ±100 for the full control effect.

SMILES | Marburg entry inh | Vaccinia mCherry | Lassa entry inh | HCMV inh | VACV Venus inh | HCV inhibitor
O=C(NNc1nc2c(F)cccc2s1)c1ccccc1 | . | . | . | -38.7 | . | -0.5%
CCCCCC(=O)NC(=S)Nc1ccc(NC(=O)c2ccco2)cc1 | 3.5%[46.1 µM] | i | -5.1% | ? | -19.3% | -26.6%
COc1cc(/C=N/NC(N)=O)c(Br)cc1OCC(=O)Nc1ccccc1C | 11.2µM* | -12.2% | ? | -26.0 | -4.0% | -29.0%
Cc1ccccc1C(=O)c1cccn1CC(=O)NCCC1=CCCCC1 | -14.6%[46.1 µM] | 12.8% | -10.5% | ? | 8.9% | -6.3%
CCN1CCC(N[C@H]2C[C@@H](C(=O)NC)N(Cc3cccc4ccccc34)C2)CC1 | . | -7.2% | . | . | -1.8% | .
CC1(C)CC(=O)C2=C(C1)NC1=C(C(=O)c3ccccc31)C2c1ccc(O)cc1 (stereo not given) | ? | ? | -23.5% | 4.9 | 11.2µM* | -19.5%
COc1ccc(C2C(=O)N(C3CCCCCC3)CC(=O)N2Cc2ccccc2)cc1 (stereo not given) | . | 0.1% | ? | -67.3* | -8.6% | .
O=C1CCC[C@H]2[C@@H](Cc3ccccc3)[C@@H](NCc3ccccc3)CC[C@]23CCCN13 | . | . | . | -20.7 | . | .
CCOc1cc(/C=C\[N+](=O)[O-])ccc1OCC(=O)Nc1ccccc1C | 0.3% | -13.1% | . | . | ? | 11.2µM*
[N-]=[N+]=NCC1OC(n2cnc3c(=O)[nH]c(N)nc32)C(O)C1O (stereo not given) | . | -19.1% | . | . | -23.5% | .
Cc1ccc(NC(=O)C(=O)NCCc2sc(-c3ccc(Cl)cc3)nc2C)cc1C | . | -11.4% | 29.8%[46.1 µM] | 26.2 | -8.9% | .
CC1CCN(C(=O)c2cc(Cl)ccc2NC(=O)c2ccco2)CC1 | -8.6%[46.1 µM] | 2.1% | . | -60.1* | -9.3% | -12.7%
CCC(C(=O)Nc1ccsc1C(=O)OC)c1ccccc1 (stereo not given) | 9.7%[46.1 µM] | -5.1% | 15.3% | -67.3* | 0.5% | -16.6%
O=c1oc2ccccc2c(O)c1[C@H]1c2ccc(O)cc2Oc2c1c(=O)oc1ccccc21 | . | . | . | -92.9* | . | -8.0%
CCC1=NN2C(=N)/C(=C\c3cccn3-c3ccc(C)c(C)c3)C(=O)N=C2S1 | -10.6%[46.1 µM] | i | 6.9%[46.1 µM] | -39.6 | -18.7% | ?
COc1ccc(C)cc1NC(=O)c1nn(-c2ccccc2)cc1OC | ? | ? | ? | -16.2 | ? | 7.08µM*
COc1cc(OC)c(-c2nn3c(-c4n[nH]c5c4CCC5)nnc3s2)cc1OC | . | 7.08µM*! | . | . | ? | .
COc1cc2nc(N3CCN(C)CC3)nc(NC3CCN(C)CC3)c2cc1OC | . | -15.2% | . | . | -29.8% | .
CCOC(=O)N1CCN(c2c(-c3ccccc3)c3cc(Cl)ccc3[nH]c2=O)CC1 | 2.7% | -7.8% | ? | -22.9 | -6.3% | -7.0%
CCOC(=O)C(Oc1ccc2c(-c3ccc(OC)cc3)cc(=O)oc2c1C)c1ccccc1 (stereo not given) | ? | . | 13µM* | -24.2 | . | -27.9%
O=C(N/N=C/c1ccc(Sc2nc3ccccc3[nH]2)o1)c1ccncc1 | 21.0% | -2.2% | ? | ? | -9.2% | 9.8%
CCCCN(C)CCNC(=O)c1ccc2c(c1)NC(=O)CN2 | . | -4.5% | 26.3%[46.1 µM] | 2.1 | -8.8% | .
Cc1c(NC(=O)/C=C/c2cn(-c3ccccc3)nc2-c2ccc(F)cc2)c(=O)n(-c2ccccc2)n1C | -0.8% | ? | . | 0.0 | -16.1% | 11.2µM*
COC(=O)c1cc(Nc2nc3ccccc3nc2NS(=O)(=O)c2ccc(C)cc2)ccc1Cl | ? | ? | 9.9%[46.1 µM] | -105.5* | ? | .
